Gal4-VP16 FLuc: Gal4-VP16 reporter inhibition counter-screen; Drosophila S2 Gal4-VP16 UAS-luciferase, luminescence, 20 h; 310,000 tested, 3.5% active; Potency, µM (titrated, usually from 53.6 µM), for inactives: at the top dose activity, negative = inhibition, actives largely listed as inhibitors;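 note: Gal4-VP16 expression switched on by copper sulfate through the metallothionein promoter; potency is the fitted concentration of half-maximal effect; % is set by controls: 0 for no effect and ±100 for the full control effect; nearly all actives have a fitted effect of over 50% in size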
p53 reactivation: re-activators of mutant p53; Potency, µM (doses to about 92.2 µM), without a hit: top-dose activity change, positive = activation, most hits filed as activators; 320,000 tested, 0.063% active; H1299 p53-A138V BP100-luciferase reporter, luminescence, 24 h; note: potency is the fitted concentration of half-maximal effect; % of control where 0% means no effect; nearly all actives have a fitted effect of over 45% in size
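H1299 (p53-null), stable ts p53-A138V + BP100-Luc; 1000 cells/well, Opti-MEM/10% FBS; cpd 4 pt, 1:5; 24 h, 37 deg C, 5% CO2; detection reagent 10 min RT; luminescence.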
Giardia kill: Giardia lamblia killing | Giardia lamblia trophozoite viability | activity change, % at 7.66 µM, hits read low | 340,000 tested, 0.15% active | AID 540267; in the data active = activity change below about -80%; inconclusive = between about -30% and that limit;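 note: parasites exposed to compound for two days anaerobically before the ATP read; % is set by controls: 0 for no effect and ±100 for the full control effect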
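Anaerobic 48 hrs incubation at 37 deg C of 100 trophozoites/well with test compounds; ATPLite 1-Step luminescence, 15-30 min RT, reports cellular ATP as viability.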
RORgamma inh: blocks mouse ROR gamma transcriptional activity | Potency, µM (titrated, usually from 53.6 µM), without a hit: at the highest dose activity change, negative = inhibition, most hits filed as inhibitors | 310,000 tested, 5.4% active | AID 2551 | Drosophila S2 Gal4-RORgamma UAS-luciferase reporter, 20 h | P51450; note: potency is the fitted concentration of half-maximal effect; % is set by controls: 0 for no effect and ±100 for the full control effect; nearly all actives have a fitted effect of over 60% in size
Target sequence (P51450 whole entry, looked up, the tested form may be a part): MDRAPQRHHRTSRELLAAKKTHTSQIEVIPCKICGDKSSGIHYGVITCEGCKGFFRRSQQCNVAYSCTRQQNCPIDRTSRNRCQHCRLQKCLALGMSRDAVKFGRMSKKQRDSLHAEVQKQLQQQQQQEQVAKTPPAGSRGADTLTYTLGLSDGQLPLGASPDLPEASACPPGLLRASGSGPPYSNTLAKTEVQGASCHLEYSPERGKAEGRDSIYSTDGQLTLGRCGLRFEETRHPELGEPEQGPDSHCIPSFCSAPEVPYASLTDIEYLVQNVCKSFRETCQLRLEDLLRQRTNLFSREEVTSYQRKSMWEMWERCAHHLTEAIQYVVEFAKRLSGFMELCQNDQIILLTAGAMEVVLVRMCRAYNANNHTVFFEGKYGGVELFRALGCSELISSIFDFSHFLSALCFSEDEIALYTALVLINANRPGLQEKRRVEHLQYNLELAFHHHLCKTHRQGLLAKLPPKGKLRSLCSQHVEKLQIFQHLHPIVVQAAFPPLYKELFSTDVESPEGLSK
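Stably transfected Drosophila Schneider cells are the test system, with ROR gamma fused to Gal4 and luciferase under UAS control; luminescence is read after 20 hr of 700 uM copper sulfate induction at ambient temperature.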
ELG1 DNA repair: inhibitors of ELG1-dependent DNA repair in HEK293T cells; HEK293T ELG1-luciferase reporter, luminescence, 16 h; DNA damage induced by 5-fluorouridine; Potency, µM (doses to about 46.1 µM), for the others: top-dose activity change, negative = inhibition, hits mostly inhibitors; 330,000 tested, 2.3% active; note: potency is the fitted concentration of half-maximal effect; % is set by controls: 0 for no effect and ±100 for the full control effect; nearly all actives have a fitted effect of over 55% in size
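Reporter activity after DNA damage by 5-fluorouridine is monitored. Compound-treated cells incubate 16 hr at 37 °C, then ONE-Glo is added for 30 min before luminescence reading.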
BRCA1 expr up: increases BRCA1 expression; MCF7-BRCA1-FFLuc reporter, luminescence, 48 h; response scale: scaled: vehicle 0%, 10 µM genistein 100%; Potency, µM (titrated, usually from 46.1 µM), for the others: top-dose activation, actives largely listed as activators; 380,000 tested, 1.1% active; note: potency is the fitted concentration of half-maximal effect; nearly all actives have a fitted effect of over 80% in size
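Luminescence from a BRCA1-driven firefly luciferase in MCF7 cells was read after 48 h compound exposure at 37 C. Data normalized against DMSO and a 10microM genistein activation control, then curve-fitted across the titration.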
Numbers without * were called inactive; ? = inconclusive; nt = no result shown; ! = a repeat was not active; [ ] = remark or other dose. An excerpt weighted towards active compounds, which were near 7.6% of everything screened. Unless noted, calls come from the whole dose curve; as a rule, active = well fitted curve in the direction sought with a large enough effect; inconclusive = small, poorly fitted or top-dose-only effect, or another doubt; inactive = no such curve, though single readings can be large; an effect the other way counts as inactive or inconclusive.

SMILES	Gal4-VP16 FLuc	p53 reactivation	Giardia kill	RORgamma inh	ELG1 DNA repair	BRCA1 expr up
COc1ccc(NC(=O)c2cc([N+](=O)[O-])ccc2N2CCCCC2)cc1OC	nt	-5.6%	-0.6	nt	?	-18.9%
CC1C(=O)N(Cc2cn(CCC3OCCO3)nn2)CCS(=O)(=O)N1Cc1ccc(-c2cccc(N(C)C)c2)cc1 (configuration not stated)	nt	nt	nt	nt	nt	1.8%
NNC(=O)c1cc(-c2ccc(N)cc2)nc2ccc(Br)cc12	?	-0.7%	-25.8	10µM*	?	-46.2%
COc1ccc(OC)c(NC(=O)C2CCN(c3cc(-c4ccccc4)nc4ncnn34)CC2)c1	-8.7%	5.8%	18.4	?	?	-52.5%
COc1ccc(CCNC(=O)CNS(=O)(=O)c2ccc(N(C)C)c([N+](=O)[O-])c2)cc1OC	4.0%	-3.5%	-1.0	-20.5%	-16.3%	8.4%
Cc1nc([N+](=O)[O-])c(Sc2nc3ccccc3[nH]2)n1Cc1ccccc1	?	-35.9%	9.6	10µM*	?	-16.5%
Cc1cc([N+](=O)[O-])ccc1-c1ccc(C2Nc3ccccc3C(=O)N2O)o1 (configuration not stated)	0.708µM*	5.5%	-1.6	?	?	-77.7%
CCC(C)c1ccc(S(=O)(=O)N2CCN(C(=O)COc3ccc4c(C)cc(=O)oc4c3)CC2)cc1 (configuration not stated)	-11.7%	1.1%	13.3	-5.4%	8.2µM*	-28.9%
Nc1nc(CN2CCN(c3ccccc3F)CC2)nc(Nc2ccccc2)n1	6.7%	-1.4%	4.0	?	0.0%	-1.2%
N/C(=N\OC(=O)COc1ccc(Cl)cc1Cl)c1ccncc1	-13.2%	2.7%	-2.8	20.4%	?	1.12µM*
Nc1c(C(=O)Nc2ccc(S(=O)(=O)N3CCCC3)cc2)sc2nc3cc4c(cc3cc12)CCC4	-14.3%	?	0.7	-16.4%	22.6%	-1.4%
Nc1[nH]ncc1N=Nc1ccc(Cl)cc1	4.4%	3.0%	2.1	-15.6%	?	11.2µM*
CC(C)c1cccc(C(C)C)c1NC(=S)Nc1cccc(Cl)c1	6.5%	-0.2%	-27.8	?	0.0%	-19.3%
O=c1c2sccc2[nH]c(=S)n1-c1ccccc1	3.55µM*	-3.0%	11.9	?	0.0%	-0.5%
CCCc1cc(C(=O)NNC(=S)NCC)c2ccccc2n1	?	7.9%	-7.4	-39.8%	-1.5%	5.3%
COCCCNC(=S)Nc1ccccc1C	-23.6%	-5.7%	-2.6	?	2.7%	-6.8%
O=C(CCCN1C(=O)c2cccc3cccc(c23)C1=O)N1CCN(c2ccccc2O)CC1	-0.9%	-17.5%	-7.8	?	10.3µM*	-25.1%
CCCCNc1c(C(=O)OCC)c(C)nc2c1cnn2CC	?	nt	10.4	31.6µM*!	nt	0.0%
O=C(COC(=O)C(c1ccccc1)c1ccccc1)NCc1ccco1	17.8µM*	-4.5%	3.6	?	0.0%	-3.3%
O=C(Nc1cccc(S(=O)(=O)N2CCCCC2)c1)c1ccccc1NS(=O)(=O)c1ccc(F)cc1	?	2.1%	-0.3	?	?	-86.7%
CN(C)CC(CCC(CN(C)C)C(O)(c1ccccc1)c1ccccc1)C(O)(c1ccccc1)c1ccccc1 (configuration not stated)	?	-8.4%	2.9	?	18.3µM*	-94.9%
COc1ccc(C(=O)OC(C)C(=O)Nc2cc(C(F)(F)F)ccc2Cl)c(OC)c1OC (configuration not stated)	?	-9.5%	-0.6	3.9%	20.6µM*	-53.6%
Cc1cccc(NC(=S)Nc2cccc(C(F)(F)F)c2)n1	?	4.0%	19.8	1µM*	?	-54.6%
O=C1c2ccccc2C(=O)N1CCCC[C@]12Cc3ccccc3C(O1)c1c(c3ccccc3oc1=O)O2	1.6%[10 µM]	nt	nt	-2.5%[10 µM]	nt	nt
CCOc1ccccc1OCCN1CCC(Cc2ccccc2)CC1	6.5%	2.0%	-8.9	11.8%	-13.6%	-41.1%
SMILES	Gal4-VP16 FLuc	p53 reactivation	Giardia kill	RORgamma inh	ELG1 DNA repair	BRCA1 expr up
CCCn1c(CCNc2nc(-c3cccc(Br)c3)cs2)nc2ccccc21	nt	nt	-9.5	nt	nt	0.0%
CCOc1ccc(-c2cc(CCCC(=O)NCc3ccco3)no2)cc1	?	-5.6%	-4.8	0.112µM*	?	-54.1%
COC(=O)C1=CN(C(C)C)C=C(C(=O)OC)C1c1cc2c(cc1Br)OCO2	2.4%	-7.4%	-18.4	18.2%	13.6%	-1.2%
O=C(CCC(=O)Nc1ccccc1)N/N=C/c1ccco1	-8.9%	-6.8%	-2.9	7.1%	-1.3%	-11.2%
CCC(=O)Nc1cccc(NC(=S)NC(=O)c2ccccc2)c1	-2.4%	?	?	4.4%	?	87.7%
CCc1ccc(/C=C2\SC(=S)N(CCCC(=O)Nc3ccc(C(=O)O)cc3)C2=O)cc1	?	-5.1%	-11.5	3.98µM*	?	-92.5%
CC(CCc1ccccc1)NC(=O)C(=O)N1CCOCC1 (configuration not stated)	-0.8%	-0.1%	-5.8	18.2%	-1.6%	5.0%
Cc1ccc(-c2c(C(=O)N/N=C/c3cccs3)nnn2-c2nonc2N)cc1	5.62µM*	-8.6%	4.4	7.08µM*	-0.3%	-32.3%
Cn1cc(C[C@H](NC(=O)OC(C)(C)C)C(=O)N[C@H](CO)Cc2ccccc2)c2ccccc21	nt	nt	17.6	nt	nt	-16.4%
CCNC(=S)Nc1cc(OC)c(NC(=O)c2ccco2)cc1OC	-9.9%	1.2%	0.9	12.6µM*	-5.3%	-2.7%
CC(C)(C)C(=O)NC(=S)Nc1ccc(C(F)(F)F)cc1	?	4.6%	-24.8	4.47µM*	29.9%	8.0%
Cc1cccc[n+]1CC(=O)Nc1cccc([N+](=O)[O-])c1	-5.7%	0.4%	5.2	15.1%	8.3%	19.5%
O=C(NCC(c1cccs1)N1CCOCC1)c1cc(F)cc(F)c1 (configuration not stated)	nt	nt	nt	nt	nt	-58.3%
Cc1ccc(NC(=O)CN(C)C(=O)COC(=O)[C@@H](NC(=O)c2ccccc2F)C(C)C)cc1	nt	4.9%	0.2	nt	0.0%	-11.6%
O=C(NC(=S)N1CCN(c2ccc([N+](=O)[O-])cc2)CC1)c1ccccc1	0.562µM*	7.2%	-0.1	0.282µM*	-3.7%	-7.3%
O=c1[nH]nc(-c2ccc(F)cc2)cc1Cc1ccccn1	11.4%	-2.9%	-17.3	8.9%	2.8%	-0.5%
COc1ccc(NC(=O)c2oc3ccccc3c2NC(=O)C2CC2)cc1	-21.9%	-4.0%	-4.8	30.5%	-21.6%	3.2%
COc1ccc(NC(=S)NC(NC(=O)c2cccc(Cl)c2)C(Cl)(Cl)Cl)c([N+](=O)[O-])c1 (configuration not stated)	?	-2.7%	2.0	?	16.4µM*	-95.0%
